Test results reported in the supplement of paper PMC11732987, “Enantioselective OTUD7B fragment discovery through chemoproteomics screening and high-throughput optimisation” (Communications Chemistry, 2025).

Columns and labels:
Experiment in all cases: log2 ratio of Biotin-Ahx-Ub-VS probe labelling (fragment/DMSO); higher = less target engagement (more negative = stronger competition), active = hit call of the paper (q ≤ 0.05, log2 ratio ≤ -1)
Details in all cases: compound concentration: 200 uM; treatment time: 3 h
USP19 = molecular target: T1, USP19 (UniProt O94966)
T1 sequence (whole entry): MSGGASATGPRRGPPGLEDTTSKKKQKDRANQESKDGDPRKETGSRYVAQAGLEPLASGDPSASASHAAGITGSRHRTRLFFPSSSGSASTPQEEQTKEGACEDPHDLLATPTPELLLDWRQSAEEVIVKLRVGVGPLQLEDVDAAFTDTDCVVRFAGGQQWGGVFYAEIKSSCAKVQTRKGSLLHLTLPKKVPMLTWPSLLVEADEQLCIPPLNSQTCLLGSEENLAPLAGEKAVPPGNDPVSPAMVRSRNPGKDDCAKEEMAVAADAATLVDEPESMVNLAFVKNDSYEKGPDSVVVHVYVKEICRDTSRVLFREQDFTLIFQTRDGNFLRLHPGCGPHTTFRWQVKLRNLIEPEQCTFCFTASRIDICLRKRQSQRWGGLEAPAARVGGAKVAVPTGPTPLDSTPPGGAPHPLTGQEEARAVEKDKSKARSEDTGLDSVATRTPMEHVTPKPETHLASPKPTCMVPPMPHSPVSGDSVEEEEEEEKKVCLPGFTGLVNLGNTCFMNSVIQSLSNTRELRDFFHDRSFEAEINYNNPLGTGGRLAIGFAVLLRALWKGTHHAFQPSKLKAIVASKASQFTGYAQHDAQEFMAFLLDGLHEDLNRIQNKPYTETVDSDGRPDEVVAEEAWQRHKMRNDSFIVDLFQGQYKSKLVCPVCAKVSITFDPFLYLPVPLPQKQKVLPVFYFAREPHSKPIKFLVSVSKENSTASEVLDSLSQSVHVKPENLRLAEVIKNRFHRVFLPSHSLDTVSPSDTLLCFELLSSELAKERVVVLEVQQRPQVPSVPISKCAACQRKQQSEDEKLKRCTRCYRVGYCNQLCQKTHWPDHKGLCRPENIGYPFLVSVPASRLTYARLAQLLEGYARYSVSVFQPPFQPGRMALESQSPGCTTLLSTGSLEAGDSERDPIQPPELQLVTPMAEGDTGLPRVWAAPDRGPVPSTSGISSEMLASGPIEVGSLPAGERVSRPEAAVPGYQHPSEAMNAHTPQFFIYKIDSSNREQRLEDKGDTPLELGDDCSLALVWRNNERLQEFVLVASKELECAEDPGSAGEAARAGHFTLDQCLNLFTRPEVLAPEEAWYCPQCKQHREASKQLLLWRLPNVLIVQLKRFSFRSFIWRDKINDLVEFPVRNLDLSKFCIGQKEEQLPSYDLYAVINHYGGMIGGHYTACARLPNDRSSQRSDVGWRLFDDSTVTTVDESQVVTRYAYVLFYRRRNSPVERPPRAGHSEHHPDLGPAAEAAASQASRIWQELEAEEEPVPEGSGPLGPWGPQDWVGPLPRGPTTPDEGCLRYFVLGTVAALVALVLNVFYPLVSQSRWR
Procedure, shortened: (§1)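 Fragment (200 µM) or vehicle was incubated for 3 h with triplicate HEK293T lysate samples of 495 µg, which were then treated with Biotin-Ahx-Ub-VS at 0.5 µM final for 1 h. Labelled DUBs were enriched on NeutrAvidin, digested with LysC and trypsin, and analysed by diaPASEF LC-MS/MS. Values are average log2 fragment/vehicle ratios from an unpaired t-test on global-median-normalised Spectronaut label-free quantities, using proteins with ≥2 unique peptides.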

USP22 = molecular target: T2, USP22 (UniProt Q9UPT9)
T2 sequence (whole entry): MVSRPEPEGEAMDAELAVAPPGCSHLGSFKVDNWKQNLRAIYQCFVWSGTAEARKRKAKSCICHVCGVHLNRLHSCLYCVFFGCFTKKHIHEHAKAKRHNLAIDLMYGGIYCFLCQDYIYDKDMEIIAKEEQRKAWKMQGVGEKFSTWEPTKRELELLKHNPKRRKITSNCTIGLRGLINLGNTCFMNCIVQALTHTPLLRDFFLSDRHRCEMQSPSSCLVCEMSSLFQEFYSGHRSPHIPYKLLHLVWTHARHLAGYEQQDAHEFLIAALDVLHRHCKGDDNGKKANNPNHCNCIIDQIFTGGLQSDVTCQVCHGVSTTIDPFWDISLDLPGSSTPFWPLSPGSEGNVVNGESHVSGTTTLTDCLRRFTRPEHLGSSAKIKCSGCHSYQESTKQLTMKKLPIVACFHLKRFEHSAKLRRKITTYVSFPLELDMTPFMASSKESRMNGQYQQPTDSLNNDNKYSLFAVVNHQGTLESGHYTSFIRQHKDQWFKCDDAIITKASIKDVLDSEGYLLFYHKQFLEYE
Procedure, shortened: as §1

USP24 = USP24 (UniProt Q9UPU5)
Procedure, shortened: as §1

USP25 = molecular target: T3, USP25 (UniProt Q9UHP3)
T3 sequence (whole entry): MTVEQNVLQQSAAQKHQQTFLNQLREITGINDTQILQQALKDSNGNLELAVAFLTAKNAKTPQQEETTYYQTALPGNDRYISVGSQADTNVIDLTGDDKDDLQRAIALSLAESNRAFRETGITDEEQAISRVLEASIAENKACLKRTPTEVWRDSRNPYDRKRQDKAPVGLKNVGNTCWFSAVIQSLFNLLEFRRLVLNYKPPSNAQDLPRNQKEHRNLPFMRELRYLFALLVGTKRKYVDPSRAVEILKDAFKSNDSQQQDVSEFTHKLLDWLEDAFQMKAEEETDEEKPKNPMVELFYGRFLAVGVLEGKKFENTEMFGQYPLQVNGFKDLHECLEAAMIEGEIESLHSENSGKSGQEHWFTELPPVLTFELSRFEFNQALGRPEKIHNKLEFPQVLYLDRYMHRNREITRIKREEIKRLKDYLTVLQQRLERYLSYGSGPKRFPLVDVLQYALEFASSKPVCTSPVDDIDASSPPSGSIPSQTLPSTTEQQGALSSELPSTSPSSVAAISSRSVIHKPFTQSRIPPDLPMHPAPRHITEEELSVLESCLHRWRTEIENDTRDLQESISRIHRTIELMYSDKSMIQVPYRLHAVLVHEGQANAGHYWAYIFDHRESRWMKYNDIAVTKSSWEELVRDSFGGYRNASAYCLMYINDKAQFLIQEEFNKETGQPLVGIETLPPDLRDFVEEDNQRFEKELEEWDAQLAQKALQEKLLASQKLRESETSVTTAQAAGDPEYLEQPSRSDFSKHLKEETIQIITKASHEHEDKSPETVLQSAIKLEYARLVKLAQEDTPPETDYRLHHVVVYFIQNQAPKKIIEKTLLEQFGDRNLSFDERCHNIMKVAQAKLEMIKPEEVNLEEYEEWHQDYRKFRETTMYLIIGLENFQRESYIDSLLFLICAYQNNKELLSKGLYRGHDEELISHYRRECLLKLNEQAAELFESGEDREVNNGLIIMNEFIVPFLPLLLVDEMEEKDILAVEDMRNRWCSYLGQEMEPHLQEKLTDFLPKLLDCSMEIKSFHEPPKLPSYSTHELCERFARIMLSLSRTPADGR
Procedure, shortened: as §1

USP28 = molecular target: T4, USP28 (UniProt Q96RU2)
T4 sequence (whole entry): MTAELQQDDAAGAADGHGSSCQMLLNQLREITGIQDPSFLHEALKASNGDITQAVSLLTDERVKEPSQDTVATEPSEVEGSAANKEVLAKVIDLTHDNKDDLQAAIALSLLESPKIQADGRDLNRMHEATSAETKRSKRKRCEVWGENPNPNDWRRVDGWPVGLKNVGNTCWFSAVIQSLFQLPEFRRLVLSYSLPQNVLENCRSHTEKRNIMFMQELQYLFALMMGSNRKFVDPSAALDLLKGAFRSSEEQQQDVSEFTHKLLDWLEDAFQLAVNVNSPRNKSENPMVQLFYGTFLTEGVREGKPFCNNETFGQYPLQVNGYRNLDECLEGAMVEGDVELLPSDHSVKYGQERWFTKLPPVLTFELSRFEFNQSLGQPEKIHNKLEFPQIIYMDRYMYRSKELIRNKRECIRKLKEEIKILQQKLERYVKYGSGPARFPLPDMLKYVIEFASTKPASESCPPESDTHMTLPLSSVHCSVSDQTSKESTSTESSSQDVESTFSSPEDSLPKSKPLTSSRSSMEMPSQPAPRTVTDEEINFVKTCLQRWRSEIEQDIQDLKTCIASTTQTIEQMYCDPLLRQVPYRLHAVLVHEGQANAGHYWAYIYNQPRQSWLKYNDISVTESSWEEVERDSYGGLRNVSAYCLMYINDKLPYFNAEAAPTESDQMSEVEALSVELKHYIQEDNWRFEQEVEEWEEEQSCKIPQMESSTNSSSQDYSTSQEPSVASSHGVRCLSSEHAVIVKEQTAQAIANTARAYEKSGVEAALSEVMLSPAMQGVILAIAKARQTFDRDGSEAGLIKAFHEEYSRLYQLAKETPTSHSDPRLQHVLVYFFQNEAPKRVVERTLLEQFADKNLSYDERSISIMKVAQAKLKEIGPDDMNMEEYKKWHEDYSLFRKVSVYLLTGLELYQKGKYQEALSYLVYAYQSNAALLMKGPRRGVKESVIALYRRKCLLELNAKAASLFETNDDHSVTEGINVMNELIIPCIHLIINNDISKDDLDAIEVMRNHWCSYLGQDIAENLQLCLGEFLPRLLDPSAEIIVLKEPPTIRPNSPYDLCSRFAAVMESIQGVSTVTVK
Procedure, shortened: as §1

Measured: log2 ratio of Biotin-Ahx-Ub-VS probe labelling

Chain of USP24 (Q9UPU5 whole entry): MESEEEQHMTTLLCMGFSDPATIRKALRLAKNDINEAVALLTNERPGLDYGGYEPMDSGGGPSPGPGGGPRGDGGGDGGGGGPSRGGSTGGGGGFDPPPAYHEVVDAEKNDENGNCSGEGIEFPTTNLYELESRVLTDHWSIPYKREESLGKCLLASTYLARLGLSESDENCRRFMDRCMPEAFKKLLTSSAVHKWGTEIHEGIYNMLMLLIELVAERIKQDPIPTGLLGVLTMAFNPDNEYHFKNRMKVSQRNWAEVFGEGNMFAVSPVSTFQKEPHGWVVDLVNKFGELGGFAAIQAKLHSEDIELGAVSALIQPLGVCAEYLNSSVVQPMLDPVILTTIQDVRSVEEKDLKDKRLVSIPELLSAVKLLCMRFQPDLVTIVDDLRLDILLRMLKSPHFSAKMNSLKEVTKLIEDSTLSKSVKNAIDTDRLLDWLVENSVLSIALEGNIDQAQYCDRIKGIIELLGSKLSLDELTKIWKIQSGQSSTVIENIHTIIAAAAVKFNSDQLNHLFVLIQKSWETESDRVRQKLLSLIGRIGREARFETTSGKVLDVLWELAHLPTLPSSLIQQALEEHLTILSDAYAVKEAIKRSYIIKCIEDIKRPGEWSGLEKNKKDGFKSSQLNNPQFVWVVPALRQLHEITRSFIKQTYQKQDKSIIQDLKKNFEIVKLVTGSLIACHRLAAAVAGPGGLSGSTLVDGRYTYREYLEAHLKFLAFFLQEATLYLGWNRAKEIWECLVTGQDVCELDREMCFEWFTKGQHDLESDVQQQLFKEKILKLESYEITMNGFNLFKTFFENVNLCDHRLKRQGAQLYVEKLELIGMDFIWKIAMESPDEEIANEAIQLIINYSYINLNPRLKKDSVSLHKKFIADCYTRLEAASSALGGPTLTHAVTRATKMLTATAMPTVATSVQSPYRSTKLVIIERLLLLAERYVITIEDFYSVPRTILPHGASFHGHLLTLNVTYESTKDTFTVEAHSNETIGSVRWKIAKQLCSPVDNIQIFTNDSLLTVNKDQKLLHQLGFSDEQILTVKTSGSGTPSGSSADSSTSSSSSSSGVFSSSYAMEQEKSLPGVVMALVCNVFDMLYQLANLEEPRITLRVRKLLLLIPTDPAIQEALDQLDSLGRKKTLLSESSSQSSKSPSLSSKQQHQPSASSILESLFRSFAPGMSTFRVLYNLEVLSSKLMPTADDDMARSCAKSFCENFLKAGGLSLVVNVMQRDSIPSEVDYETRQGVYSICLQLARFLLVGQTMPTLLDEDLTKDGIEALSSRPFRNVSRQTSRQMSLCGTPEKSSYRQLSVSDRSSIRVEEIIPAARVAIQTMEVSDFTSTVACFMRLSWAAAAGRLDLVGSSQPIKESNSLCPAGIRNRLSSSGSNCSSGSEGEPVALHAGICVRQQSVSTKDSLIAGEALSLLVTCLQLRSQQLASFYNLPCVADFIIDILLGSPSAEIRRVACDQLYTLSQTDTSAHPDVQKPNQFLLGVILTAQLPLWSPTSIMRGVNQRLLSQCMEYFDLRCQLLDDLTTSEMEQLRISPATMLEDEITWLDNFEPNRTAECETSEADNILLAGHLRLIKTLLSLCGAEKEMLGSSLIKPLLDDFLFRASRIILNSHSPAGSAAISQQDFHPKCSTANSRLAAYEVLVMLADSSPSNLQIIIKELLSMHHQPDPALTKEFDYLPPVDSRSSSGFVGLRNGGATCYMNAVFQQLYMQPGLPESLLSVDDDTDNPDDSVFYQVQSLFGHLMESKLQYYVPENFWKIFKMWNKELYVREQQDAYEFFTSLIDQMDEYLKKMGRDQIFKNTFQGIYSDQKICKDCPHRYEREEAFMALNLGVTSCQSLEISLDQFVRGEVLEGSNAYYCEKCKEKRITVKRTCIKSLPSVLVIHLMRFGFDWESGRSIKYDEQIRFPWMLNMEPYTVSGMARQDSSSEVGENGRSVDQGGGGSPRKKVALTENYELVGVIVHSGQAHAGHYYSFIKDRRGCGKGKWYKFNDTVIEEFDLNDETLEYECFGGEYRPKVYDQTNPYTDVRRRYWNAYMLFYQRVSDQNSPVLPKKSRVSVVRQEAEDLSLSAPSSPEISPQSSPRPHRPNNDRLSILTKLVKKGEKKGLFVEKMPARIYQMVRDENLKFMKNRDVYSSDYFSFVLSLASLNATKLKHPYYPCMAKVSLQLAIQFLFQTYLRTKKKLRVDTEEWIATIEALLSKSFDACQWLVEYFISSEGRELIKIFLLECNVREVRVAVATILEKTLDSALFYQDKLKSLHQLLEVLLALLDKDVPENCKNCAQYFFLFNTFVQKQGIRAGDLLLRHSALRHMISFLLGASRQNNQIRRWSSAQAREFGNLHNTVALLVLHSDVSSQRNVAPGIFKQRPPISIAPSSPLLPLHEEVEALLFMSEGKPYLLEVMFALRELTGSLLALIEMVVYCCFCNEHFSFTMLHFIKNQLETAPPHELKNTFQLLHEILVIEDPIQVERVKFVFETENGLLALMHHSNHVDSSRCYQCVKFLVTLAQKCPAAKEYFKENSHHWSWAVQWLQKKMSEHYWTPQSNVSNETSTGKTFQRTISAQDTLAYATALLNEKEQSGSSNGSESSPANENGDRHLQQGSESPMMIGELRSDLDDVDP

Cc1ncsc1CCNC(=O)CCl
inactive: USP19 0.249 | USP22 0.314 | USP24 0.197 | USP25 -0.144 | USP28 0.0198
